Data: PubChem BioAssay (Tox21)
Inconclusive results are not listed. Active and inactive are the calls of the source. Unless noted, calls come from the whole dose curve.

Key:
[1] = molecular target: Peroxisome proliferator-activated receptor delta (Homo sapiens) (UniProt Q03181); test: qHTS assay to identify small molecule agonists of the peroxisome proliferator-activated receptor delta (PPARd) signaling pathway (AID 743212);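 note: HEK293H cells with PPARd UAS beta-lactamase reporter GeneBLAzer system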
Outline: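 Steps: seed PPARd-bla HEK293H cells; incubate 5 h, 37 C, 5% CO2; add compounds in DMSO; incubate, 37 C; add LiveBLAzer B/G FRET substrate; hold 2 h at room temperature; measure fluorescence.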

[2] = qHTS assay to identify small molecule antagonists of the peroxisome proliferator-activated receptor delta (PPARd) signaling pathway - cell viability counter screen (AID 743213; active = well fitted curve in the direction sought with a large enough effect in the repeat runs; an effect the other way counts as inactive or inconclusive; note: nearly all actives have a fitted effect of over 50% in size)
Outline: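 Agonist-stimulated (L165041, 300 nM final) HEK293H PPARd UAS-bla cells are exposed to compounds for 17 h at 37 C, and ATP-based luminescence (CellTiter-Glo) from the same wells reports cytotoxicity.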

[3] = molecular target: Peroxisome proliferator-activated receptor delta (Homo sapiens) (UniProt Q03181); test: qHTS assay to identify small molecule antagonists of the peroxisome proliferator-activated receptor delta (PPARd) signaling pathway (AID 743215; active = well fitted inhibition curve with a large enough effect in the signal ratio in the repeat runs, not every such curve was filed as active; the % refers to the signal ratio; note: series mostly up to about 62 µM)
Outline: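 Here, a reporter line (HEK293H, beta-lactamase under a UAS) measures PPARd signaling. Compounds are tested against agonist L165041 at 300 nM final concentration over 17 h at 37 C, with fluorescence read after substrate.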

[4] = qHTS assay to identify small molecule agonists of the farnesoid-X-receptor (FXR) signaling pathway - cell viability counter screen (AID 743218; active = well fitted curve in the direction sought with a large enough effect in the repeat runs; an effect the other way counts as inactive or inconclusive; note: nearly all actives have a fitted effect of over 45% in size)
Outline: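 Quantitative HTS counter screen measuring ATP-based viability via CellTiter-Glo luminescence in HEK 293T cells carrying a UAS-driven beta-lactamase reporter, after 16 h compound exposure at 37 C.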

[5] = qHTS assay to identify small molecule antagonists of the farnesoid-X-receptor (FXR) signaling pathway - cell viability counter screen (AID 743221; active = well fitted cell-killing curve with a large enough effect in the repeat runs, not every such curve was filed as active; note: nearly all actives have a fitted effect of over 50% in size)
Outline: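 HEK 293T FXR-bla cells, 5 h pre-incubation; compound + CDCA 50 uM final, 16 h, 37 C; beta-lactamase FRET read first, then CellTiter-Glo luminescence, 30 min RT.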

[6] = molecular target: Vitamin D3 receptor (Homo sapiens) (UniProt P11473); test: qHTS assay to identify small molecule agonists of the vitamin D receptor (VDR) signaling pathway (AID 743222)
Outline: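 Tox21 cell reporter format: VDR-bla line, 16 h compound exposure in 5% CO2 at 37C, then fluorescence intensity after 2 h with LiveBLAzer B/G FRET substrate.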

[7] = molecular target: Vitamin D3 receptor (Homo sapiens) (UniProt P11473); test: qHTS assay to identify small molecule antagonists of the vitamin D receptor (VDR) signaling pathway (AID 743223; active = well fitted inhibition curve with a large enough effect in the signal ratio in the repeat runs, not every such curve was filed as active; the % refers to the signal ratio)
Outline: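 Beta-lactamase reporter read-out: FRET substrate fluorescence after 2 h at room temperature, following 16 h exposure of VDR-bla cells to test compound plus 3 nM (final) 1alpha,25-dihydroxyvitamin D3 agonist at 37C.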

[8] = qHTS assay to identify small molecule agonists of the vitamin D receptor (VDR) signaling pathway - cell viability counter screen (AID 743224; active = well fitted curve in the direction sought with a large enough effect in the repeat runs; an effect the other way counts as inactive or inconclusive; note: series mostly up to about 63 µM; nearly all actives have a fitted effect of over 50% in size)
Outline: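 CellTiter-Glo viability readout on VDR-bla cells, measured after 16 h of compound treatment at 37C in the same wells.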

[9] = qHTS assay to identify small molecule antagonists of the vitamin D receptor (VDR) signaling pathway - cell viability counter screen (AID 743225; active = well fitted curve in the direction sought with a large enough effect in the repeat runs; an effect the other way counts as inactive or inconclusive; note: nearly all actives have a fitted effect of over 50% in size)
Outline: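 Viability counter screen run in the same wells as the beta-lactamase reporter assay: HEK 293T VDR-UAS-bla cells, 16 h compound exposure at 37C with 3 nM (final) 1-alpha,25-dihydroxyvitamin D3. CellTiter-Glo luminescence, 30 min, room temperature.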

[10] = qHTS assay to identify small molecule agonists of the NFkB signaling pathway (AID 1159509; active = well fitted curve in the direction sought with a large enough effect in the signal ratio in the repeat runs, not every such curve was filed as active; the % refers to the signal ratio; note: series mostly up to about 61 µM)
Outline: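 Readout: FRET fluorescence, 405 nm excitation, 460/530 nm emission; beta-lactamase expression disrupts FRET. Cells: ME-180 stably carrying NF-kB-driven bla reporter. Compound exposure 5 hr, 37 C, 5% CO2.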

[11] = qHTS assay to identify small molecule agonists of the endoplasmic reticulum stress response signaling pathway (AID 1159516; active = well fitted activation curve with a large enough effect in the signal ratio in the repeat runs, not every such curve was filed as active; the % refers to the signal ratio)
Outline: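 Fluorescence at 460 and 530 nm (405 nm excitation) reports beta-lactamase from an ER stress response element in HeLa cells treated 5 hr at 37 C.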

[12] = qHTS assay to identify small molecule agonists of the endoplasmic reticulum stress response signaling pathway - cell viability counter screen (AID 1159517)
Outline: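 After overnight attachment, ESRE-bla HeLa cells were treated with Tox21 library compounds for 5 hr. CellTiter-Glo luminescence, read 30 min post-addition at room temperature, reported viability.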

[13] = qHTS assay to identify small molecule antagonists of the retinoid-related orphan receptor gamma (ROR-gamma) signaling pathway - cell viability counter screen (AID 1159520; active = well fitted curve in the direction sought with a large enough effect in the repeat runs; an effect the other way counts as inactive or inconclusive; note: nearly all actives have a fitted effect of over 50% in size)
Outline: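 Cytotoxicity was read from cellular ATP (CellTiter-Glo luminescence) after 16 hr at 37 C with 1 uM doxycycline induction. The inducer was added 2 hr after compound transfer to Tet-on ROR gamma CHO cells.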

[14] = molecular target: Nuclear receptor ROR-gamma (Homo sapiens) (UniProt P51449); test: qHTS assay to identify small molecule antagonists of the retinoid-related orphan receptor gamma (ROR-gamma) signaling pathway (AID 1159521; active = well fitted curve in the direction sought with a large enough effect in the repeat runs; an effect the other way counts as inactive or inconclusive)
Outline: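 Luminescence readout (ONE-Glo, 30 min RT) after 16 h doxycycline induction; loss of signal scored as antagonism. CHO cells with TET-inducible RORγ and RORE-LUC reporter; compounds added 2 h before 1 uM final doxycycline.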

[15] = qHTS assay to identify small molecule agonists of the AP-1 signaling pathway - cell viability counter screen (AID 1159525); note: nearly all actives have a fitted effect of over 55% in size
Outline: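 Intracellular ATP by Cell Titer Glo luminescence (30 min, RT) in the same ME-180 AP-1-bla wells after the 5 h compound exposure at 37 °C. Normalised to tetra n-octyl ammonium bromide and DMSO controls.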

[16] = qHTS assay to identify small molecule agonists of the AP-1 signaling pathway (AID 1159526)
[17] = molecular target: Retinoic acid receptor RXR-alpha (Homo sapiens) (UniProt P19793); test: qHTS assay to identify small molecule agonists of the RXR signaling pathway (AID 1159527); note: nearly all actives have a fitted effect of over 35% in size
Outline: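 Agonist mode; 9-cis retinoic acid positive control. HEK 293T UAS-bla reporter cells, 2% charcoal-stripped FBS, 16 hr compound exposure at 37 C/5% CO2. LiveBLAzer B/G FRET substrate 2 hr RT; ex 405, em 460/530 nm.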

[18] = molecular target: Bile acid receptor (Homo sapiens) (UniProt Q96RI1); test: qHTS assay to identify small molecule antagonists of the farnesoid-X-receptor (FXR) signaling pathway (AID 743217; active = well fitted inhibition curve with a large enough effect in the signal ratio in the repeat runs, not every such curve was filed as active; the % refers to the signal ratio)
Outline: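 Test compounds are pin-transferred onto FXR-bla HEK 293T cells, then chenodeoxycholic acid is added at 50 uM final. After 16 h at 37 °C, LiveBLAzer B/G substrate is applied for 2 h at room temperature and fluorescence read.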

[19] = molecular target: Bile acid receptor (Homo sapiens) (UniProt Q96RI1); test: qHTS assay to identify small molecule agonists of the farnesoid-X-receptor (FXR) signaling pathway (AID 743220; active = well fitted activation curve with a large enough effect in the signal ratio in the repeat runs, not every such curve was filed as active; the % refers to the signal ratio)
Outline: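 FXR-UAS-bla HEK 293T cells carrying a UAS-driven beta-lactamase reporter were plated for 5 h at 37C/5% CO2, then exposed to DMSO-dissolved Tox21 10K compounds for 16 h at 37C. A LiveBLAzer B/G FRET substrate was loaded for 2 h at room temperature before fluorescence reading.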

[20] = qHTS assay to identify small molecule agonists of the NFkB signaling pathway - cell viability counter screen (AID 1159515); note: series mostly up to about 61 µM; nearly all actives have a fitted effect of over 55% in size
Outline: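 Tox21 library compounds were tested for cytotoxicity against NFkB-bla ME-180 cells during a 5 hr exposure at 37 C. CellTiter-Glo luminescence served as the viability read-out.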

Measured: Potency

Peroxisome proliferator-activated receptor delta (Homo sapiens), sequence (Q03181 whole entry, looked up): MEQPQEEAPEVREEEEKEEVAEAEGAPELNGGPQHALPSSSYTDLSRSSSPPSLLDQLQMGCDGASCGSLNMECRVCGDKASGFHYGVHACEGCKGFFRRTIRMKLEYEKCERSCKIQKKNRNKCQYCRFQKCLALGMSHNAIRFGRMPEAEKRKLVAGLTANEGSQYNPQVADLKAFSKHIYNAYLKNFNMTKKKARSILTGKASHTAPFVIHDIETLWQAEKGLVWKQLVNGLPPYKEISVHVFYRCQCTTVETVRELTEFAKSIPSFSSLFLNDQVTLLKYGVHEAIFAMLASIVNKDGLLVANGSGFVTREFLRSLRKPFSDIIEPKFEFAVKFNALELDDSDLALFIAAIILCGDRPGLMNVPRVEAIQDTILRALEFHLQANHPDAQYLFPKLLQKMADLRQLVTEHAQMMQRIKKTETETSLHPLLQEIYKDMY
Vitamin D3 receptor (Homo sapiens), sequence (P11473 whole entry, looked up): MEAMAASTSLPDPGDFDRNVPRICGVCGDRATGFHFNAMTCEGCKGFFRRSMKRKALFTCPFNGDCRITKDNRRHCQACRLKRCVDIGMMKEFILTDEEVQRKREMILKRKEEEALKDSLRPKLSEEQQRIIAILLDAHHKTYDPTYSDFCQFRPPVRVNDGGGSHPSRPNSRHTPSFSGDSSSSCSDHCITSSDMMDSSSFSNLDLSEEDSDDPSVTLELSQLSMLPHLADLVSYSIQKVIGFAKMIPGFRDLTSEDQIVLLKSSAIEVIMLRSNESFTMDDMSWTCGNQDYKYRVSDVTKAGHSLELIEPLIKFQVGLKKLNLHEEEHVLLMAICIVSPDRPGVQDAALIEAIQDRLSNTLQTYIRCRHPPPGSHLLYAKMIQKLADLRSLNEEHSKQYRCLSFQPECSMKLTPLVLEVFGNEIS
Retinoic acid receptor RXR-alpha (Homo sapiens), sequence (P19793 whole entry, looked up): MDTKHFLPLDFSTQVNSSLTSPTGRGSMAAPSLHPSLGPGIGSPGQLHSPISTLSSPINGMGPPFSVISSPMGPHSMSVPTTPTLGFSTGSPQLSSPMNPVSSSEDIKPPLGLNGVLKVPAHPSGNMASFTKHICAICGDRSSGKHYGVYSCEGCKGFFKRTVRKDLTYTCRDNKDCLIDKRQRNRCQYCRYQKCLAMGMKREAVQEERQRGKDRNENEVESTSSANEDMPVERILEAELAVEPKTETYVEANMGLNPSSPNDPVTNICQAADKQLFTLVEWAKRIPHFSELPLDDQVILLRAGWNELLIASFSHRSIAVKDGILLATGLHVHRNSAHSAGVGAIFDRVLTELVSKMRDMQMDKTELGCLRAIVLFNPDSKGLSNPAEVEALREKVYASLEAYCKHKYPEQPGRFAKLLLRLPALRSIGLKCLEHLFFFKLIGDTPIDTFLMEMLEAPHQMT
Bile acid receptor (Homo sapiens), sequence (Q96RI1 whole entry, looked up): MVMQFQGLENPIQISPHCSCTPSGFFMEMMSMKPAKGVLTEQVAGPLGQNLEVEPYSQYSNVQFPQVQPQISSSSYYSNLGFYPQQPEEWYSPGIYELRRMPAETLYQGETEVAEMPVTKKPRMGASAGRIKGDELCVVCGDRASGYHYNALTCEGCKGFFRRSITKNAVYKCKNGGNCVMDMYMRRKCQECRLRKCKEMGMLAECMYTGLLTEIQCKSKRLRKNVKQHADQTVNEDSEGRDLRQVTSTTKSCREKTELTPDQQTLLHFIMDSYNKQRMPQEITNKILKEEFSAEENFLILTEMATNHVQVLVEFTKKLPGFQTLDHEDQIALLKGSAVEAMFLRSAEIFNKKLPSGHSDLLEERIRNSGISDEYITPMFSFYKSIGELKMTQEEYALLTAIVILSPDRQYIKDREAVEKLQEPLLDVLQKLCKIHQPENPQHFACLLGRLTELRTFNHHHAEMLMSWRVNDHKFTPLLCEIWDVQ

CC(C)CCO
not listed: [18] | [19] | [20]
inactive: all other assays above

CCCCC(CC)CNC(=O)CC(C)OC(=O)CCC(=O)O (stereo not given)
not listed: [11]
inactive: all other assays above

CC(C)c1ccccc1O
not listed: [9] | [11] | [19]
inactive: all other assays above

C=CCOc1c(Br)cc(Br)cc1Br
inactive: [18] | [19] | [6] | [8] | [10] | [20] | [12] | [13] | [15] | [16]

COc1cc([N+](=O)[O-])ccc1N
not listed: [1] | [4] | [5] | [7] | [8] | [9] | [11] | [17]
inactive: all other assays above

Cc1nc([N+](=O)[O-])cn1-c1ccc([N+](=O)[O-])cc1
not listed: [11] | [17]
inactive: all other assays above

CCOc1ccc(NC(=O)OC(C)C)cc1OCC
not listed: [1] | [9] | [11] | [12]
inactive: all other assays above

CC(=O)/C=C/c1ccco1
not listed: [9] | [11]
inactive: all other assays above

CCC(C)N (stereo not given)
not listed: [5] | [18] | [20]
inactive: all other assays above

COc1ccc(/C=N/NC(=O)c2ccncc2)cc1OC
not listed: [6] | [7] | [9] | [11] | [17] | [18] | [19]
inactive: all other assays above

CCN(CCC#N)c1ccccc1
not listed: [7] | [11] | [19]
inactive: all other assays above

Cc1ccc(S(=O)(=O)NC(=O)NC2CCCCCCC2)cc1
not listed: [1] | [3] | [5] | [11] | [18] | [19]
inactive: all other assays above

O=C1c2ccccc2-c2ccccc21
not listed: [1] | [4] | [6] | [7] | [11] | [12]
inactive: all other assays above

CCCCCCCCCCCCCCCCCCN(C)C
not listed: [5] | [9] | [17] | [18] | [19] | [20]
inactive: all other assays above

CCNC(=O)NCCCOc1cccc(CN2CCCCC2)c1
not listed: [1] | [4] | [5] | [7] | [12] | [18] | [19] | [20]
inactive: all other assays above

C=C(C)[C@@H]1CC[C@@H](C)C[C@@H]1O
not listed: [1] | [3] | [4] | [6] | [7] | [10] | [18] | [19]
inactive: all other assays above

CCCCCCCC[Si](OCC)(OCC)OCC
not listed: [4] | [14] | [18] | [19] | [20]
inactive: all other assays above
